This is an account of results in ChEMBL document CHEMBL2218924, “A broad activity screen in support of a chemogenomic map for kinase signalling research and drug discovery” (Biochem J, 2013).

In test [1] the target is Mast/stem cell growth factor receptor Kit (Homo sapiens) (UniProt P10721). The note with it: at 1 µM.
Test [2] has the same target. The note with it: at 10 µM.
In test [3] the target is Proto-oncogene tyrosine-protein kinase Src (Homo sapiens) (UniProt P12931). To be noted: at 1 µM.
Test [4] shares this target. The note with it: at 10 µM.
Test [5] has as its target Serine/threonine-protein kinase mTOR (Homo sapiens) (UniProt P42345). The note with it: at 1 µM.
For test [6] the target is unchanged. The note with it: at 10 µM.
For test [7] the target is unchanged. To be noted: at 1 µM. The source holds these as a separate data set.
The target is the same in test [8]. To be noted: at 10 µM. This is another data set of the same source.
The target in test [9] is Ribosomal protein S6 kinase beta-1 (Homo sapiens) (UniProt P23443). To be noted: at 1 µM.
The target is the same in test [10]. To be noted: at 10 µM.
Test [11] deals with Serine/threonine-protein kinase Nek6 (Homo sapiens) (UniProt Q9HC98). To be noted: at 1 µM.
Test [12] has the same target. The note with it: at 10 µM.
For test [13], the target named is Serine/threonine-protein kinase Nek7 (Homo sapiens) (UniProt Q8TDX7). The note with it: at 1 µM.
For test [14] the target is unchanged. The note with it: at 10 µM.
The target of test [15] is T1, Serine/threonine-protein kinase NLK (Homo sapiens) (UniProt Q9UBE8).
T1 sequence (whole entry): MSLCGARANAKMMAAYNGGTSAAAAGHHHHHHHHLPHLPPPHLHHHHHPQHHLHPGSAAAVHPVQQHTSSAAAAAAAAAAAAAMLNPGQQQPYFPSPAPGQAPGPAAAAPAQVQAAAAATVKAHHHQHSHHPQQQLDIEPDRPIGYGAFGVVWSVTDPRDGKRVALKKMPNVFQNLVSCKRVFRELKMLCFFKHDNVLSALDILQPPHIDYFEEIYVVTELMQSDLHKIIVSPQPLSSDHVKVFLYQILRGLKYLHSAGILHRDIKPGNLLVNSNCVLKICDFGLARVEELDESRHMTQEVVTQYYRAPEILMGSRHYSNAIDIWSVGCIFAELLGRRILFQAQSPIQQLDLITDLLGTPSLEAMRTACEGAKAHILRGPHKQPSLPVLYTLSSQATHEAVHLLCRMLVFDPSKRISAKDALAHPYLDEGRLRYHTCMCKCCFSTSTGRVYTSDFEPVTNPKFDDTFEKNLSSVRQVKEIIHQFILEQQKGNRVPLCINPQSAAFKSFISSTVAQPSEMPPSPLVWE
The note with it: at 1 µM.

In test [16] the target is T1, Serine/threonine-protein kinase NLK (Homo sapiens). To be noted: at 10 µM.
Test [17] addresses Serine/threonine-protein kinase PAK 2 (Homo sapiens) (UniProt Q13177). The note with it: at 1 µM.
Test [18] shares this target. To be noted: at 10 µM.
The target of test [19] is T2, Eukaryotic elongation factor 2 kinase (Homo sapiens) (UniProt O00418).
T2 sequence (whole entry): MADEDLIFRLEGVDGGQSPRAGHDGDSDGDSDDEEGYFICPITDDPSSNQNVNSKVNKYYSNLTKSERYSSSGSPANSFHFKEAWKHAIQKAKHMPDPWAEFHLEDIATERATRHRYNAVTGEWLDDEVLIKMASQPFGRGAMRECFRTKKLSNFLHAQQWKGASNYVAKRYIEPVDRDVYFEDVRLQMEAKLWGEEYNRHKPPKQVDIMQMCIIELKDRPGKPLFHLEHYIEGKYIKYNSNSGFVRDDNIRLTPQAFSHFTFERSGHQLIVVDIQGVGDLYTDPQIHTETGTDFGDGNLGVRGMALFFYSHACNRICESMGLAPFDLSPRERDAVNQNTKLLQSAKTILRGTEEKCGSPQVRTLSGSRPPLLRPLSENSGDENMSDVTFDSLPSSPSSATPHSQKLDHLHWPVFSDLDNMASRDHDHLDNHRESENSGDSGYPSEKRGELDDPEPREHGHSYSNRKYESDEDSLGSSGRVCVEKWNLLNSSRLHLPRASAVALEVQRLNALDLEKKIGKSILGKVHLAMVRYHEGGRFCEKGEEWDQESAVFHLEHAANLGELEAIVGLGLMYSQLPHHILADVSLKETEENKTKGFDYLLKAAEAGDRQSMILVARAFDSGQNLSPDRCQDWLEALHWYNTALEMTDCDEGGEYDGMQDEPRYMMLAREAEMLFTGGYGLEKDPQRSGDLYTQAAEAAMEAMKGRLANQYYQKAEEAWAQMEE
To be noted: at 1 µM.

The target of test [20] is T2, Eukaryotic elongation factor 2 kinase (Homo sapiens). To be noted: at 10 µM.

Sequence of Serine/threonine-protein kinase PAK 2 (Homo sapiens) (Q13177 whole entry): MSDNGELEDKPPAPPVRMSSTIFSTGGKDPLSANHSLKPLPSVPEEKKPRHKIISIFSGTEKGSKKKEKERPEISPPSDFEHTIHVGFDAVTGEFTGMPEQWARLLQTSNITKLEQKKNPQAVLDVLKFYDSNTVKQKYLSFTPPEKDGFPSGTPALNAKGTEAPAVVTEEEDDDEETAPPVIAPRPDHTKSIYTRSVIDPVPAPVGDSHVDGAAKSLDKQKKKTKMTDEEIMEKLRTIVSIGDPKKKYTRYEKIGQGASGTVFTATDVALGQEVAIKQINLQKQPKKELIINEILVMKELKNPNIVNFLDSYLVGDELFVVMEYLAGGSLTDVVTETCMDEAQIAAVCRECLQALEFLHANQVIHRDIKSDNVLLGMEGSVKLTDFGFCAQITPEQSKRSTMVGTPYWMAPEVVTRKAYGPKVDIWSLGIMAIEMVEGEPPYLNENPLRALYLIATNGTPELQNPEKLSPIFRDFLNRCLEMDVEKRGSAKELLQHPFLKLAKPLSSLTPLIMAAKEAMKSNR
Sequence of Serine/threonine-protein kinase Nek6 (Homo sapiens) (Q9HC98 whole entry): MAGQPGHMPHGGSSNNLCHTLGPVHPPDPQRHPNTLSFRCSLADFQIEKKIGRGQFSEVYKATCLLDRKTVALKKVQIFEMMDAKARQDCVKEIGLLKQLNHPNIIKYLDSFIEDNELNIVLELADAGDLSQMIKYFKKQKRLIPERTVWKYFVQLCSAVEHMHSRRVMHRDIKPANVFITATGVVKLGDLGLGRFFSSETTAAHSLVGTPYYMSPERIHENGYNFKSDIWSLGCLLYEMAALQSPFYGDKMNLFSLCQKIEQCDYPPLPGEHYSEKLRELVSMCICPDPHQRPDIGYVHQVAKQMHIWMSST
Sequence of Serine/threonine-protein kinase Nek7 (Homo sapiens) (Q8TDX7 whole entry, looked up): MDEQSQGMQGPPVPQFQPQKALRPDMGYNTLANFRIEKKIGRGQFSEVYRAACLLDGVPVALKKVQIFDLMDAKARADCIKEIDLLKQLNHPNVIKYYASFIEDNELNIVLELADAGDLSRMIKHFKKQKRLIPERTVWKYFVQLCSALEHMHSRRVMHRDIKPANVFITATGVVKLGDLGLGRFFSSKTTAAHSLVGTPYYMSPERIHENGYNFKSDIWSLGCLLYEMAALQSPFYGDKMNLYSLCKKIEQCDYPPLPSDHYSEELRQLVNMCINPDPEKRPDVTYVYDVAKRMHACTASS
Sequence of Mast/stem cell growth factor receptor Kit (Homo sapiens) (P10721 whole entry): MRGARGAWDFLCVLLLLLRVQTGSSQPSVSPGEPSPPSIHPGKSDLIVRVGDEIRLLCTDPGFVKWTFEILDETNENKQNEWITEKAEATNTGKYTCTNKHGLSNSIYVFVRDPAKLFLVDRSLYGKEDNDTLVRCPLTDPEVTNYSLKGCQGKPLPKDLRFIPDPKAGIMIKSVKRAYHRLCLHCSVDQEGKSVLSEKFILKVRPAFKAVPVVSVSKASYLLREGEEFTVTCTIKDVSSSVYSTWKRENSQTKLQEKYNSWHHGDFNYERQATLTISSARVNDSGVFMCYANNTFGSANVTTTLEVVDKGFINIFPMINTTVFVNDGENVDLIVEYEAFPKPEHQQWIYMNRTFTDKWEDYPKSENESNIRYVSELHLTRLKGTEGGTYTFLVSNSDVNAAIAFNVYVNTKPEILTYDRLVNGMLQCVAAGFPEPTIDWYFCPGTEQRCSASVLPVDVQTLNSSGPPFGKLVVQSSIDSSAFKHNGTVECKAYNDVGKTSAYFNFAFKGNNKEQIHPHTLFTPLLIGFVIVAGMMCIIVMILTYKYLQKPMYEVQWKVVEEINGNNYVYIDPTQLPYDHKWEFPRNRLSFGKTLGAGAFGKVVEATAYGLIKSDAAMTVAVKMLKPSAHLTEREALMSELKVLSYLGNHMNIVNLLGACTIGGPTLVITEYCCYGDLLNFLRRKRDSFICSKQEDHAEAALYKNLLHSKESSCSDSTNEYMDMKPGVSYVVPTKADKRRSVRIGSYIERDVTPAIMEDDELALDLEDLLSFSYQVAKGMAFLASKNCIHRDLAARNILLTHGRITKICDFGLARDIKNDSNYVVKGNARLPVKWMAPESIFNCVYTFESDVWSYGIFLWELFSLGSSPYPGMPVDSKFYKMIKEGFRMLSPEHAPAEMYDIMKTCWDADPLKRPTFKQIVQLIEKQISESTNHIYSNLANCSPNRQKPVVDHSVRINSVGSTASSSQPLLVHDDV
Sequence of Proto-oncogene tyrosine-protein kinase Src (Homo sapiens) (P12931 2-536 limits assumed): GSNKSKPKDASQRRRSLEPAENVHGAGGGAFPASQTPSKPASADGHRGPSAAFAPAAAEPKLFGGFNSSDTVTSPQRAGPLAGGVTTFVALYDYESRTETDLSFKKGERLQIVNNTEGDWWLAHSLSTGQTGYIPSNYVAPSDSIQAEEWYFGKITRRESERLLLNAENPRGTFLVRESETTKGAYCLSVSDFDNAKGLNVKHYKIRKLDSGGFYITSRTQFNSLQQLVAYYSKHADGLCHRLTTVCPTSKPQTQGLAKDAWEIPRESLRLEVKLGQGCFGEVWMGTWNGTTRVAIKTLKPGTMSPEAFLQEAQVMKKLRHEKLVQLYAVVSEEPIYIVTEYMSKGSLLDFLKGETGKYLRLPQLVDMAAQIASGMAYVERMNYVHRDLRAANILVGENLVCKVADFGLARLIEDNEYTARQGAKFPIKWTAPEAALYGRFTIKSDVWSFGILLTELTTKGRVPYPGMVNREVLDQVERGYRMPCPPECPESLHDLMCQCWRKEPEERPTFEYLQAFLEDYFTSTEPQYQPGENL
Sequence of Ribosomal protein S6 kinase beta-1 (Homo sapiens) (P23443 whole entry, looked up): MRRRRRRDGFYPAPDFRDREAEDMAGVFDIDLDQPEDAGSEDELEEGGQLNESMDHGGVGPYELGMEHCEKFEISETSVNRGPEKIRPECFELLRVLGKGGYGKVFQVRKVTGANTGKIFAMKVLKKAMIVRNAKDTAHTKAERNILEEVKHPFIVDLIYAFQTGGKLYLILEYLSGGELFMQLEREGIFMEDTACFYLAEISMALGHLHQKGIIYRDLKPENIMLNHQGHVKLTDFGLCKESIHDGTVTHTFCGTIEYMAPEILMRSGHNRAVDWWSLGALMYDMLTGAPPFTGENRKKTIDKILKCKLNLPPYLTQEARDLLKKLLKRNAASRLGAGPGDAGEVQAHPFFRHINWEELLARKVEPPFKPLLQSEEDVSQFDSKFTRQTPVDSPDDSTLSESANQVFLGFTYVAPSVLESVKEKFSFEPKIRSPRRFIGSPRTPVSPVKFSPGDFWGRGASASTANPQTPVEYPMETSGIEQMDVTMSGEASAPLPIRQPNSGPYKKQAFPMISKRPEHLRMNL

As for `O=c1cc(-c2cccc3c2Sc2ccccc2S3)oc(N2CCOCC2)c1`, the residual activity (in general, the signal under treatment as a percentage of the control signal) in test [1] was 99%; in test [2], 102%; in [3], 89%; in [4] it was 92%; in test [5], 98%; in test [6], 74%. For the same compound, the residual activity was 89% in [7]; 60% in [8]; 119% in [9]; 93% in test [10]; 108% (inactive) in test [11]; 122% in test [12]. Also, the residual activity in test [13] was 109% (inactive); in test [14], 140% (inactive); in test [15] it was 101%; in test [16], 101%; in [17], 113%; in test [18], 95%.

On to `O=C1NC(=O)c2cc(Nc3ccc(F)cc3)c(Nc3ccc(F)cc3)cc21`, for which the residual activity in test [1] was 113%; in test [2] it was 99%; in [3], 74%; in [4], 51%; in [5], 90%; in test [6], 85%. The residual activity was 73% in [7]; 85% in test [8]; 81% in [9]; 101% in [10]; 112% (inactive) in test [11]; 111% in [12]. Also, the residual activity in [13] is 98% (inactive); in test [14], 98% (inactive); in [15], 92%; in test [16], 80%; in [17], 107%; in [18], 79%.

In the case of `Cc1cc2ncc(-c3ccccc3)nc2cc1C`, the residual activity amounted to 86% in test [1]; 70% in test [2]; 83% in [3]; 99% in test [4]; 93% in test [5]; 100% in test [6]. In addition, the residual activity is 70% in test [7]; 83% in test [8]; 80% in [9]; 52% in [10]; 104% (inactive) in test [11]; 102% in test [12]. The residual activity in test [13] was 106% (inactive); in [14], 101% (inactive); in [15], 105%; in test [16], 91%; in test [17], 97%; in test [18] it was 94%.

As for `CO[C@@H]1[C@H](N(C)C(=O)c2ccccc2)C[C@H]2O[C@]1(C)n1c3ccccc3c3c4c(c5c6ccccc6n2c5c31)C(=O)NC4`, the residual activity in [1] stood at 65%; in [2], 39%; in test [3], 40%; in test [4], 24%; in test [5] it was 95%; in [6] it was 103%. The residual activity in test [7] is 107%; in test [8] it was 83%; in test [9], 4%; in test [10], 1%; in test [11], 93% (inactive); in test [12], 92%. For the same compound, the residual activity is 91% (inactive) in [13]; 82% (inactive) in test [14]; 90% in test [15]; 73% in test [16]; 72% in [17]; 50% in [18].

For the compound `Oc1ccc(-c2nc(-c3ccc(F)cc3)c(-c3ccncc3)[nH]2)cc1`, the residual activity in test [1] was 122%; in test [2], 107%; in test [3] it was 108%; in test [4], 45%; in test [5], 98%; in test [6] it was 90%. Also, the residual activity was 123% in [7]; 90% in test [8]; 72% in test [9]; 25% in test [10]; 105% (inactive) in test [11]; 110% in test [12]. Further, the residual activity in test [13] was 114% (inactive); in test [14] it was 103% (inactive); in [15], 49%; in test [16], 13%; in test [17], 95%; in test [18], 85%.

With `O=C(Nc1cccc(Nc2nccc(Nc3cccc(C(F)(F)F)c3)n2)c1)C1CC1`, the residual activity in test [1] was 94%; in test [2] it was 46%; in test [3], 56%; in test [4] it was 12%; in test [19], 93% (inactive); in test [20], 101%. The residual activity in test [5] was 79%; in test [6] it was 83%; in test [7], 71%; in test [8], 84%; in [9], 83%; in [10], 62%. The residual activity is 107% (inactive) in test [11]; 105% in test [12]; 103% (inactive) in test [13]; 104% (inactive) in test [14]; 95% in [15]; 39% in test [16]. Besides, the figures for the residual activity in [17] and in test [18] were 116% and 58%, respectively.

With `O=C(Nc1cccc(Nc2cc(Nc3cccc(C(F)(F)F)c3)ncn2)c1)C1CC1`, the residual activity in test [1] stood at 106%; in test [2], 100%; in [3], 110%; in test [4], 64%; in test [5] it was 105%; in [6], 105%. The residual activity is 104% in test [7]; 102% in test [8]; 92% in test [9]; 110% in [10]; 99% (inactive) in test [11]; 126% in [12]. Moreover, the residual activity in [13] was 95% (inactive); in test [14], 93% (inactive); in test [15] it was 63%; in test [16], 27%; in test [17], 116%; in test [18], 83%.
